In PubChem BioAssay (NCI) one finds growth data, which are given here for 37 molecules.

Values joined by “and” are separate entries in the source; they are usually repeats but may differ in a detail not shown here. Equal values may be shown once. The panel holds about 83,000 compounds, 20% with a hit somewhere; the sample as a whole holds those more often.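 Compound tested at a single concentration for 48 hours in 96-well plates; a percent growth value below 10 was scored as active.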 Unmarked numbers belong to inactive results. Active and inactive are the calls of the source.

The subject of one assay is A498 renal. Nature of the assay: NCI-60 one-dose screen, 48 h (100 = growth as untreated, 0 = no growth, -100 = all killed). The conditions noted are these: 10 µM. The method, then: Growth inhibition of the A498 human tumor cell line is measured as a screen for anti-cancer activity. Cells are grown in 96 well plates and exposed to the test compound for 48 hours. Compounds are tested at a single concentration, which is 10^-5 M for most compounds. The reported endpoint is percent growth (GI% or GIPRCNT), where numbers from 0 - 100% represent growth inhibition, and numbers from -100% - 0 represent cell death. For example, a value of 40 represents 60% growth inhibition. A value of 0 means no net growth occurred over the course of the experiment. A value of -40 indicates 40% of cells at the beginning of the experiment died by the end of the experiment. A value of -100 means all cells are dead at the end of the experiment.
NCI-60 Human Tumor Cell Lines Screen was performed using the standard one-dose NCI protocol, which is described in more detail at https://dtp.cancer.gov/discovery_development/nci-60/default.htm.
Compounds with GIPRCNT values below 10 were considered active. Activity score was based on GIPRCNT using the following formula: […]
Score is 0 for GIPRCNT values of 100 or above, 50 for GIPRCNT values of 0, and 100 for GIPRCNT values of -100.
With `COc1ccc(C(=O)/C=C/c2ccc(OCc3cccc(C(F)(F)F)c3)c(OC)c2)cc1OC`, the growth is 93.9%. Consider `COc1ccc(C(=O)/C=C/c2ccc(OCc3ccc(Cl)cc3)cc2)cc1OC`, for which the growth is 85.5%. As for `O=C(/C=C/c1cccc(Oc2ccc(Cl)cc2)c1)c1ccccc1`, the growth is 99.2%.

Still in this assay, the particulars now being: 10 µM unless noted.
On to `O=C(O)C1C2CCC1C(O)C2` (stereo not given), for which the growth is 116% and 113%. The same measure, in the same setting: the figure for `CC[C@]12CN3CCc4c([nH]c5ccccc45)[C@@](C(=O)OC)(c4cc5c(cc4OC)N(C)[C@H]4[C@@](O)(C(=O)OC)[C@H](OC(C)=O)[C@]6(CC)C=CCN7CC[C@]54[C@@H]76)CC(C3)[C@H]1O2` (stereo not given in full) is -12.3% (active); for `COCCOc1cc2ncnc(N3CCN(S(=O)(=O)c4ccccc4Cl)CC3)c2cc1OCCOC` it is 54.9%; for `COc1ccc2c(c1)c(C(=O)c1nc(-c3cn(C)c4ccccc34)no1)cn2C` it is 87.7%. For `O=C(/C=C/c1cccs1)Nc1ncc(Cc2ccc(Cl)c(Cl)c2)s1`, the growth was 57.1%. On to `O=C(NCc1cccnc1)/C(=C\c1ccc(Br)cc1)S(=O)(=O)c1ccccc1`, for which the growth is -20.4% (active).

As to `CCOC(=O)n1cc(-c2nonc2-c2cn(C)c3ccc(OC)cc23)c2cc(F)ccc21`, the growth is 67.5%. On the same count and under the same terms, the value for `Cc1nn(-c2nc(-c3cc4ccccc4oc3=O)cs2)c(C)c1N=Nc1ccccc1` was 100%; that for `CC1=C2[C@@H](CC1)[C@]1(C)O[C@@](C(C)C)(C[C@H]1OC(=O)CO)[C@H]2OC(=O)C1CC1c1ccccc1` (stereo not given in full) was -20% (active).

Take `O=C(N/N=C/c1ccc(O)cc1O)c1cccc(Nc2ccnc(C(F)(F)F)c2)c1`: the growth is 44.9%. On the same count and under the same terms, the figure for `COc1ccc(C2Nc3nc(SC)nc(N)c3N=C3c4ccccc4CCC32)cc1` (stereo not given) is 48.8%. As to `COc1cc(N=Nc2ccc(O)c3ncccc23)c2ncccc2c1`, the growth was 74.9%. On the same count and under the same terms, the figure for `Cc1ccc(-c2nc3nc(-c4ccccc4)nc(N4CCN(S(=O)(=O)c5ccccc5)CC4)c3o2)cc1` is 99.3%; for `[Cu+].[NH-][C@H]1C[N-]C(=O)[C@H]([C@H]2CCN=C(N)N2)[N-]C(=O)/C(=C\NC(N)=O)[N-]C(=O)[C@H](CNC(=O)C[C@@H](N)CCCN)[N-]C(=O)[C@H](CO)[N-]C1=O` it is 85.7%. As to `CCOc1ccccc1NC(=O)c1cc2ccccc2cc1O`, the growth was 32.7%. Same read-out and setting: the value for `CCN1C(=O)N(c2ccccc2)C2NC(=S)N(/N=C/C=C/c3ccccc3)C21` (stereo not given) was 6.81% (active); that for `COc1cc(Nc2nc3ccccc3cc2C(=O)Nc2ccc(F)c(F)c2)cc(OC)c1OC` was -3.64% (active).

Regarding `CSc1nnc(-c2cc3c([nH]c4ccccc43)c(-c3cccc(O)c3)n2)n1-c1ccc(C)cc1`, the growth was 30.6%. The same measure, in the same setting: the figure for `COc1ccc(/C=C2\COc3ccc(O)c(O)c3C2=O)c(OC)c1OC` is 109%.

For the molecule `Cc1nc(Nc2ncc(C(=O)Nc3c(C)cccc3Cl)s2)cc(N2CCN(CCO)CC2)n1`, the growth was -24.2% (active) and -40.1% (active). With `CC[C@H](C)[C@H](NC(=O)[C@@H](N)CCC(N)=O)C(=O)N[C@@H](Cc1ccc(O)cc1)C(=O)N[C@@H](CCCCN)C(=O)N[C@@H](CCCCN)C(=O)N[C@@H](Cc1ccc(O)cc1)C(=O)N[C@@H](CCCNC(=N)N)C(=O)N[C@H](C(=O)N[C@@H](Cc1c[nH]c2ccccc12)C(=O)N[C@@H](Cc1ccc(O)cc1)C(=O)N[C@@H](CCCNC(=N)N)C(=O)N[C@@H](CCCCN)C(=O)N[C@@H](C)C(=O)N[C@@H](Cc1c[nH]c2ccccc12)C(=O)N[C@@H](CCCCN)C(=O)N[C@H](C(=O)N[C@@H](CC(C)C)C(=O)NCC(=O)N[C@@H](CCCCN)C(=O)N[C@H](C(N)=O)C(C)C)C(C)C)[C@@H](C)O`, the growth is 64.6%. Consider `Cc1ccc2nc3ccccc3c(NCc3ccc(Cl)cc3)c2c1`, for which the growth is 13%.

As for `CCCCCCNC(=O)Oc1ccc(/C(=C(/CC)Cc2ccccc2)c2ccc(OCCCN(C)C)cc2)cc1`, the growth is 89.9%.

For the molecule `Cc1ccc(Nc2nc(-c3cc(O)c(C)c(C)c3O)cs2)cc1`, the growth was 123%. For `COc1ccc2nc3cc(Cl)ccc3c(NCCCNCCC(C)O)c2c1` (stereo not given), the growth was -79% (active). For `CC1=C2[C@@H](CC1)[C@]1(C)O[C@@](C3CC3)(C[C@H]1OC(=O)CO)[C@H]2OC(=O)/C=C/c1ccccc1`, the growth was -39.1% (active). Regarding `Cc1cnc(C(=O)NNc2nc3sc4c(c3c(=O)[nH]2)C(C)CCC4)cn1` (stereo not given), the growth was 33.9%. With `Cc1cccc(Cc2cnc(NC(=O)CCCOc3ccc(Cl)cc3)s2)c1`, the growth is -2.46% (active). Same read-out and setting: the figure for `Nc1n[nH]c2cccc(C#Cc3cccc(NC(=O)c4ccc(N5CCOCC5)c(C(F)(F)F)c4)c3)c12` is -34.3% (active); for `O=C(/C=C/c1ccccc1)c1cccs1` it is 94.4% and 91.6%; for `CCOC(=O)c1c(-c2ccc(C)cc2)c(C#N)c(=O)n(-c2cccc(C(F)(F)F)c2)c1N` it is 106%. Still for that read-out and setting: the value for `COc1cc(F)c(/C=C/c2cc(/C=C/c3cc(OC)c(OC)cc3F)n(-c3cc(F)cc(F)c3)n2)cc1OC` was 92.4%; that for `COc1ccc(/C(C)=C(\c2ccc(OCCN3CCCCCC3)cc2)c2ccc(OC(=O)C3CCCCC3)cc2)cc1` was -3.54% (active). Turning to `CNC(=O)c1cc(Oc2ccc3nc(NC(=O)Nc4ccc(C(F)(F)F)cc4)sc3c2)ccn1`, the growth is 98.8%.

Staying with this assay, now noted: 100 µM.
As to `COc1ccc(C(=O)/C=C/c2ccc(OCc3cccc(C(F)(F)F)c3)c(OC)c2)cc1OC`, the growth is -12.8% (active). Still for that read-out and setting: the figure for `COc1ccc(C(=O)/C=C/c2ccc(OCc3ccc(Cl)cc3)cc2)cc1OC` is -33.3% (active); for `O=C(/C=C/c1cccc(Oc2ccc(Cl)cc2)c1)c1ccccc1` it is -95.3% (active).
